# Compounds with a hit are over-represented: about 4.8% of the library has one in this group of screens.
# hgDAF-12 ag: agonists of H. glycines DAF-12 nuclear receptor; HEK293 GAL4-hgDAF12 UAS-luciferase reporter, agonist luminescence; normalized to butyrate control; activation, % at 6.8 µM; 370,000 tested, 1.8% active; AID 687014;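 active = activation above a cutoff set at the mean of all screened compounds plus 3 SD, cut at about 10% in these data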;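 also: 0% = DMSO wells and 100% = sodium butyrate wells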
# DAX1 inh-1: inhibits human nuclear receptor DAX1; P51843; HEK293 Gal4-DAX1 luciferase reporter, luminescence; inhibition, % at 6.75 µM; 340,000 tested, 0.99% active;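 active = inhibition above the mean over all tested compounds plus 3 SD, cut at about 4.2% in these data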;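 also: 0% = DAX1-transfected cells with DMSO and 100% = empty-vector control cells with DMSO; inhibition shows as a rise in luminescence from relieved DAX1 repression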
# Target sequence (P51843 207-470 limits assumed): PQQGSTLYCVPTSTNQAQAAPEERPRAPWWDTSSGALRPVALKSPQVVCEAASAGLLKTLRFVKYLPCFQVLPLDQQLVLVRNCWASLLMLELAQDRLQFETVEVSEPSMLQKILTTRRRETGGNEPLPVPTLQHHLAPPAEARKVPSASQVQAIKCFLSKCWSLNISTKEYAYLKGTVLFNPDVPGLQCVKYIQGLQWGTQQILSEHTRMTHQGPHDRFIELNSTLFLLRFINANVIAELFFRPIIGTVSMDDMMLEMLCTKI
# ssDAF12 agonist: activates DAF-12 receptor from parasite S. stercoralis; AID 652126; activation, % at 6.8 µM; 370,000 tested, 1% active; HEK293 ssDAF-12/GRIP1 lit1-tk-luc reporter, luminescence; % of 3 µM dafachronic acid response;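 active = activation above the mean over all tested compounds plus 3 SD, cut at about 0.9% in these data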;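 also: 0% = DMSO-only wells and 100% = 3 µM delta7-dafachronic acid wells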
# DAX1 inh-2: blocks DAX1 repression of SF-1 activated StAR promoter; HEK293T StAR-luciferase reporter, SF-1/DAX-1 repression relief; inhibition, % at 6.8 µM; 370,000 tested, 1.1% active; AID 652010;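 active = inhibition above the mean over all tested compounds plus 3 SD, cut at about 3.6% in these data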;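 also: 0% = DAX-1 cells with DMSO and 100% = cells lacking DAX-1 with DMSO; higher inhibition means more luminescence from relief of DAX-1 repression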
# hcDAF12 agonist: activates DAF-12 receptor from parasite H. contortus; AID 652067; activation, % at 6.8 µM; 370,000 tested, 1.4% active; HEK293 hcDAF-12 lit1-tk-luc reporter, luminescence; 0% DMSO, 100% Δ7-dafachronic acid;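 active = activation above the mean of all tested compounds plus 3 SD, cut at about 5.5% in these data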;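 also: 100% = response to 3 µM Δ7-dafachronic acid high control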
# NR1D1 modulator: Rev-erb alpha (human) modulation; activity, % at 10 µM; 370,000 tested, 0.79% active; Rev-erbα–FITC-DNA binding, fluorescence polarization, 90 min; P20393;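 active = activity above about 14%, limit read from the data; passing the limit was not always enough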;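 also: 0% = DMSO wells with 35 nM protein and 100% = DMSO wells with 750 nM protein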
# * = called active by the depositor; nt = no result shown.
SMILES,hgDAF-12 ag,DAX1 inh-1,ssDAF12 agonist,DAX1 inh-2,hcDAF12 agonist,NR1D1 modulator
O=C(/C=C/c1ccccc1)Nc1cccc(C(=O)O)c1,13*,-8,-1,4.4*,3,3
CC(C)(C)c1ccc(-c2nnc(SCc3ccccc3)n2Cc2ccco2)cc1,-4,nt,-2,-2,-1,-2
CC1CCCCC1=NNC(=O)c1ccccc1 (stereo unspecified),10,5.9*,0,4.1*,2,1
Cc1ccc(-c2cc(-c3ccccc3Cl)c(C#N)c(N)n2)o1,-2,0,-1,-1,-2,0
O=C(OCc1cn(Cc2ccc(F)cc2F)nn1)N1CCCC1,-2,nt,-1,0,-1,2
O=C1N/C(=N/N=C/c2ccco2)SC1Cc1ccccc1 (stereo unspecified),-3,5.9*,-1,0,-1,-4
Cc1occc1-c1nnc(SCCNCCO)o1,13*,0,-2,0,2,0
CN(C)S(=O)(=O)c1ccc(C(=O)OCCc2ccccc2)cc1,3,1,-1,0,-2,-3
c1nc(NCC2CCOC2)c2cc(-c3ccc4c(c3)OCO4)ccc2n1 (stereo unspecified),2,nt,-1,nt,-1,1
CC(C)c1ccc(NC(=O)C2CCCN(S(=O)(=O)c3cnc[nH]3)C2)cc1 (stereo unspecified),0,5.5*,-1,0,-1,-9
O[C@H](COc1cccc(F)c1)CN1CCC(C(O)(c2ccccc2)c2ccccc2)CC1,-2,nt,-2,-1,-3,10
COc1cccc(NC(=O)/C=C/c2ccco2)c1,11*,0,0,4.0*,2,1
CC(C)c1ccc(C(=O)NN2C(=O)C3CCCCC3C2=O)cc1 (stereo unspecified),11*,2,-1,3.8*,5,2
CCOc1ccc(-n2c(SCC(=O)c3ccccc3Cl)nnc2-c2ccncc2)cc1,1,nt,-1,-1,0,-2
Nc1c(C(=O)CSc2nc3ccccc3o2)c(=O)[nH]c(=O)n1C1CC1,-6,-2,-1,4.4*,-2,2
O=C1C2CCCN2C(c2ccccc2F)N1c1ccc(Cl)cc1 (stereo unspecified),1,0,-1,0,2,3
Cc1ccc(NC(=S)NNC(=O)CSc2nnc(SCc3cccc4ccccc34)s2)cc1,2,nt,-1,0,-3,2
O=S(=O)(c1ccc(OC(F)(F)F)cc1)N1CCCC(N2CCOCC2)C1 (stereo unspecified),2,4.6*,-1,0,0,-6
Cc1ccc2[nH]c(CNC(=O)c3ccc(F)cc3)cc2c1,-1,1,1.0*,1,1,0
COc1cccc(-c2coc3c(C)c4oc(=O)c(CCC(=O)O)c(C)c4cc23)c1,-5,2,-1,0,-2,1
COC(=O)C1=C(C)N(Cc2cccc(C(F)(F)F)c2)C(=NCc2ccc(OC)cc2)NC1c1cccc(F)c1 (stereo unspecified),-1,nt,-1,0,3,1
COc1ccc(C(=O)NC(C)C2CC3CCC2C3)cc1 (stereo unspecified),3,0,-1,0,-1,1
COc1ccc(N(C)S(=O)(=O)c2cccc(C(=O)OCC(=O)c3c(N)n(C)c(=O)n(C)c3=O)c2)cc1,0,-4,2.5*,-1,-1,1
C=C(c1cn(C(C)=O)c2ccccc12)c1cn(C(C)=O)c2ccccc12,2,2,0,1,5.7*,-2
O=C(O)c1cccc(N2C(=O)c3ccc(Oc4ccc(Cl)cc4)cc3C2=O)c1,-3,4.6*,-2,1,0,-7
SMILES,hgDAF-12 ag,DAX1 inh-1,ssDAF12 agonist,DAX1 inh-2,hcDAF12 agonist,NR1D1 modulator
CC1OC(Nc2ccc(N=Nc3ccccc3)cc2)C(O)C(O)C1O (stereo unspecified),-2,-1,-1,0,3,6
CC(O)CN=c1cc(-c2ccccc2)oc2ccc(Cl)cc12 (stereo unspecified),11*,0,-1,1,4,0
O=C(NC(CC1=CCCCC1)c1ccc2ccccc2c1)C(F)(F)F (stereo unspecified),1,nt,-1,1,0,2
O=c1[nH]c(/C=C\c2cccc(F)c2)nc(O)c1[N+](=O)[O-],0,1,-1,0,0,-7
c1ccc2c(c1)oc1c(Nc3ccc(CN4CCOCC4)cc3)ncnc12,11*,0,0,1,3,-2
O=C(COc1ccc([N+](=O)[O-])cc1Cl)N1CCc2ccccc21,9,1,1,4.4*,5,0
O=C(CCc1nc2ccccc2c(=O)[nH]1)NCc1ccco1,-4,5.4*,-1,1,1,3
Cn1c(=O)[nH]c(=O)c2c1nc(SCC(=O)O)n2CCOc1ccccc1,2,2,0.9*,0,0,-1
COc1ccc(NC(=O)C(c2cc3c(cc2[N+](=O)[O-])OCO3)N(C)Cc2ccccc2)cc1 (stereo unspecified),3,0,1,0,5.8*,3
COc1cc(NC(=O)C2CC2)c(OC)cc1NC(=O)c1ccco1,-1,-1,0,0,0,-3
COc1ccc(Nc2ccc(N3C(=O)CCCC3=O)cc2[N+](=O)[O-])cc1OC,-3,-1,-2,-1,-3,-3
COc1cccc(-n2c(CN3CCN(c4ccc(C)cc4)C(C)C3)nc3ccc([N+](=O)[O-])cc3c2=O)c1 (stereo unspecified),1,-2,0,-1,5.8*,2
O=C(NC(=S)NNS(=O)(=O)c1ccccc1)c1cccnc1,-3,0,1.1*,0,2,4
CCc1ccc(C(=O)NC2CCCCC2)s1,11*,1,1,3,3,-4
COc1ccc(S[C@]2(C(=O)N(C)C)CC(=O)N(c3ccc(C#N)cc3)[C@@H]2c2ccc(OC)cc2)cc1,0,nt,-1,-1,1,-3
CCC[C@H]1[C@@H](NC(=O)C#Cc2ccccc2)CC[C@@]23CCCN2C(=O)CCC[C@@H]13,-1,nt,-1,nt,-2,0
Cn1cnnc1SCC(=O)c1c[nH]c2ccccc12,4,1,1,1,5,1
CCOC(=O)c1c(C#N)cnn1-c1ccc(C)cc1,1,1,-1,0,-1,6
O=C(CSc1nnc(NC(=O)c2ccccc2Cl)s1)NC1CC1,7,2,0,1,5.6*,0
CCCCc1c(-c2ccccc2OC)ncn1C1CCCCC1,4,nt,-1,0,-2,-4
COc1ccc(-c2nc(CC(=O)O)cs2)cc1,0,2,-1,-1,-1,3
O=C(CSc1ccccc1F)Nc1ccc2c(c1)OCO2,11*,1,-1,2,2,0
COc1ccc(/C=N/N=C(\N)c2nonc2N)cc1OC,9,3,-1,2,0,6
CCCc1nn(C)c(C(N)=O)c1[N+](=O)[O-],2,1,1.0*,1,5,-6
